{"source": "PubChem BioAssay (EPA / NIEHS)", "note": "Calls of active or inactive are those of the source. Rule for the calls: active = hit-call score of the fitted dose curve at least 0.9, where 1 is the maximum; inactive = score below 0.9."}
{"target": "Signal transducer and activator of transcription 3 (Homo sapiens) (UniProt P40763)", "sequence (P40763 whole entry, looked up)": "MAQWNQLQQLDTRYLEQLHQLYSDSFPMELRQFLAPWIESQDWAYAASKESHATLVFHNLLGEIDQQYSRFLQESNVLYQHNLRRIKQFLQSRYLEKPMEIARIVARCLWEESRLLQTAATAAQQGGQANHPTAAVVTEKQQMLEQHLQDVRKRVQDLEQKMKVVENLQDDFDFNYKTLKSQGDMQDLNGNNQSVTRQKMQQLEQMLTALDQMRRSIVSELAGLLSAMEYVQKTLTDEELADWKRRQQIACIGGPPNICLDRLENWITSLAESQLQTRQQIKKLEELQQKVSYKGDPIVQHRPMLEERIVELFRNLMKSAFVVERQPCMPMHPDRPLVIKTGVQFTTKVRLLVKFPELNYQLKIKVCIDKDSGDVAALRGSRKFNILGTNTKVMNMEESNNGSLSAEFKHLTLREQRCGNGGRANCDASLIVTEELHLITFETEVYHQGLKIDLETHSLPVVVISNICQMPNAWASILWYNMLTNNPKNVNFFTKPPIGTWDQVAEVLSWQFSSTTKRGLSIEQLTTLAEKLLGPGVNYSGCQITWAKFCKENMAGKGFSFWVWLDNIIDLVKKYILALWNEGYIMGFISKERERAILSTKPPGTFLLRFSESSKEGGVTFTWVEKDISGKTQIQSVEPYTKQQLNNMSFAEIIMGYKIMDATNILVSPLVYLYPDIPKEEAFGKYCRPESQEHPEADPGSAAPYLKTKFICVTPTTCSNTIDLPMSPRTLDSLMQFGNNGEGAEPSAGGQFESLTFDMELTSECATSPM", "test": "ATG_STAT3_CIS: Attagene CIS-FACTORIAL HepG2 Assay for human Signal Transducer and Activator of Transcription 3 (STAT3) (AID 2282963)", "settings": "HepG2, Attagene cis-factorial STAT3 reporter transcription; actives raise or lower the signal", "protocol": "ATG_CIS is a cell-based, multiplexed-readout assay that uses HepG2, a human liver cell line, with measurements taken at 24 hours after chemical dosing in a 24-well plate.ATG_STAT3_CIS is one of 52 assay component(s) measured or calculated from the ATG_CIS assay. It is designed to make measurements of mRNA induction, a form of inducible reporter, as detected with fluorescence intensity signals by Reverse transcription polymerase chain reaction (RT-PCR) and Capillary electrophoresis technology.Data from the assay component ATG_STAT3_CIS was analyzed into 1 assay endpoint. This assay endpoint, ATG_STAT3_CIS, was analyzed with bidirectional fitting relative to DMSO as the negative control and baseline of activity. Using a type of inducible reporter, measures of mRNA for gain or loss-of-signal activity can be used to understand the reporter gene at the transcription factor-level as they relate to the gene STAT3. Furthermore, this assay endpoint can be referred to as a primary readout, because this assay has produced multiple assay endpoints where this one serves a reporter gene function. To generalize the intended target to other relatable targets, this assay endpoint is annotated to the dna binding intended target family, where the subfamily is stat protein.\nHuman liver HepG2 cells are transiently transfected with multiple reporter transcription units (MRTUs) in 6-well plates using FuGene 6 reagent (Roche; 3 ml FuGene/1 mg DNA). The MRTU constructs are regulated by a cis-regulating element (promoter). […] A major difference between the CIS and TRANS system is that in CIS activities of endogenous TFs are measured, whereas the TRANS assay evaluates changes in activities of exogenous, chimeric NR-Gal4 proteins. […] At the end of 24 hour incubation, total RNA was isolated using TriZol reagent (Invitrogen). The isolated RNA is then reverse-transcribed using oligo(dT) primer and Mo-MLV reverse transcriptase (Invitrogen) with DNAse I (Ambion) treatment for 30 min. The one-tenth of the produced cDNA was amplified by PCR using Taq DNA polymerase (Invitrogen) and two reporter sequence-specific primers. The PCR products were fluorescently labeled by primer extension with 6-arboxyfluorescein (6-FAM) 5'-labeled reporter sequence-specific primer (2 min at 95 C, 20 s at 68 C and 10 min at 72 C) and these products were digested with 5U of HpaI (New England Biolabs) for 2h at 37 C. The fragments were purified using Qiaquick PCR columns (Qiagen), analyzed on an ABI 3130xL genetic analyzer (Applied Biosystems) with peak positions identified by using a set of X-rhodamine (ROX)-labeled MapMarker1000 molecular weight standards (BioVentures). The raw capillary electrophoresis data was processed using Attagraph software (Attagene)."}
{"smiles": "CCCCCC(C)OC(=O)COc1ccc(Cl)c2cccnc12", "note": "(stereo not given)", "outcome": "inactive"}
{"smiles": "CCCCCCCCCCCC[N+](C)(C)Cc1ccccc1", "outcome": "inactive"}
{"smiles": "O=P(O)(O)CCC(F)(F)C(F)(F)C(F)(F)C(F)(F)C(F)(F)C(F)(F)C(F)(F)C(F)(F)F", "outcome": "inactive"}
{"smiles": "Cc1ccccc1OCC(=O)O", "outcome": "inactive"}
{"smiles": "O=C1c2ccc(O)c(O)c2C(=O)c2c(O)ccc(O)c21", "outcome": "inactive"}
{"smiles": "COc1ccc(C#N)cc1", "outcome": "inactive"}
{"smiles": "Nc1ccc(O)c(C(=O)O)c1", "outcome": "inactive"}
{"smiles": "CC1=NN(c2ccccc2)C(=O)C1", "outcome": "inactive"}
{"smiles": "O=C1OC2(c3ccccc31)c1cc(I)c(O)c(I)c1Oc1c2cc(I)c(O)c1I", "outcome": "inactive"}
{"smiles": "CCOC(=O)c1nc(C(Cl)(Cl)Cl)n(-c2ccc(Cl)cc2Cl)n1", "outcome": "inactive"}
{"smiles": "Oc1c(Cl)cc(Cl)cc1Sc1cc(Cl)cc(Cl)c1O", "outcome": "inactive"}
{"smiles": "NCCN", "outcome": "inactive"}
{"smiles": "CCc1cccc(CC)c1NC(=O)C(=O)O", "outcome": "inactive"}
{"smiles": "N=C(N)c1ccc(OCCCCCOc2ccc(C(=N)N)cc2)cc1", "outcome": "inactive"}
{"smiles": "CCCCc1ccc2ccccc2c1S(=O)(=O)O", "outcome": "inactive"}
{"smiles": "OCC1CCC(CO)CC1", "note": "(stereo not given)", "outcome": "inactive"}
{"smiles": "O=C(C=C(O)C(F)(F)F)C(F)(F)F", "outcome": "inactive"}
{"smiles": "CN(Cc1cnc2nc(N)nc(N)c2n1)c1ccc(C(=O)N[C@@H](CCC(=O)O)C(=O)O)cc1", "outcome": "inactive"}
{"smiles": "CC1COCc2cc3c(cc21)C(C)(C)C(C)C3(C)C", "note": "(stereo not given)", "AC50": "176 µM (active)"}
{"smiles": "O=C(F)C(F)(F)C(F)(F)C(F)(F)C(=O)F", "outcome": "inactive"}
{"smiles": "O=C(O)CN(CCCN(CC(=O)O)CC(=O)O)CC(=O)O", "outcome": "inactive"}
{"smiles": "O=C(CC(=O)C(F)(F)C(F)(F)C(F)(F)F)c1cccs1", "outcome": "inactive"}
{"smiles": "CCc1ccccc1O", "outcome": "inactive"}
{"smiles": "O=C(F)C(F)(F)C(F)(F)C(F)(F)C(F)F", "outcome": "inactive"}
{"smiles": "CNNCc1ccc(C(=O)NC(C)C)cc1", "outcome": "inactive"}
{"smiles": "CCOC(C)=O", "outcome": "inactive"}
{"smiles": "Oc1cccc2c(O)cccc12", "outcome": "inactive"}
{"smiles": "CCOC(OCC)C(=O)c1ccccc1", "outcome": "inactive"}
{"smiles": "NC(=NCCCCCCN=C(N)/N=C(\\N)Nc1ccc(Cl)cc1)/N=C(\\N)Nc1ccc(Cl)cc1", "outcome": "inactive"}
{"smiles": "O=C1OC(=O)C(F)(F)C1(F)F", "outcome": "inactive"}
{"smiles": "Oc1ccc(Cc2ccccc2O)cc1", "outcome": "inactive"}
{"smiles": "Cc1cc(Cc2cc(C)cc(C(C)(C)C)c2O)c(O)c(C(C)(C)C)c1", "AC50": "160 µM (active)"}
{"smiles": "O=C(Nc1cccc([N+](=O)[O-])c1)c1cc2ccccc2cc1O", "outcome": "inactive"}
{"smiles": "Oc1cc2ccccc2cc1O", "outcome": "inactive"}
{"smiles": "OCC(F)(F)C(F)(F)C(F)(F)C(F)(F)C(F)(F)C(F)(F)C(F)(F)C(F)(F)C(F)(F)C(F)(F)C(F)(F)F", "outcome": "inactive"}
{"smiles": "FC(OC(F)(F)C(F)(F)C(F)(F)F)C(F)(F)F", "note": "(stereo not given)", "outcome": "inactive"}
{"smiles": "OCC(CO)(CBr)CBr", "outcome": "inactive"}
{"smiles": "CCCCCCCCCCCCOC(=O)c1cc(O)c(O)c(O)c1", "outcome": "inactive"}
{"smiles": "CCOCCOCC", "outcome": "inactive"}
{"smiles": "O=S(=O)(O)C(F)(F)C(F)(F)C(F)(F)C(F)(F)C(F)(F)C(F)(F)C(F)(F)C(F)(F)C(F)(F)C(F)(F)F", "outcome": "inactive"}
